Results as given in the supplement of paper PMC12582362.
Counter-ions that a name gives are not always drawn. Screen size: about 1,500 compounds; about 30 (2%) showed activity.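 The calls were made as follows: active = robust z-score below -2; a few such results were not called.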 Many of the other results were omitted from the sample, so actives are more common in it than they were.

The compounds below were run on optoTopBP1 Flp-In 293 T-REx (HEK293) cells (assay: light-induced TopBP1 condensate (nuclear foci) count, plate-normalised robust z-score vs non-control wells; higher = more TopBP1 condensates (negative = condensation inhibitor), active = hit call of the paper). Conditions: 10 µM; incubation time 2 h.

SMILES	light-induced TopBP1 condensate (z-score)
COc1cc(/C=C/C(=O)N2CCN(CC(=O)N3CCCC3)CC2)cc(OC)c1OC [Cinepazide maleate]	-0.187 (inactive)
CC(C)(C)NC[C@H](O)COc1ccccc1C1CCCC1 [Penbutolol sulfate]	-0.793 (inactive)
O=C(CCCl)NCc1ccccc1 [Beclamide]	0.736 (inactive)
CN[C@@H]1[C@H](O[C@H]2[C@H](O[C@H]3[C@H](O)[C@@H](O)[C@H](N=C(N)N)[C@@H](O)[C@@H]3N=C(N)N)O[C@@H](C)[C@]2(O)C=O)O[C@@H](CO)[C@H](O)[C@H]1O [Streptomycin sulfate]	-0.213 (inactive)
CCC(C)n1ncn(-c2ccc(N3CCN(c4ccc(OCC5COC(Cn6cncn6)(c6ccc(Cl)cc6Cl)O5)cc4)CC3)cc2)c1=O (stereo not drawn) [Itraconazole]	-0.757 (inactive)
CCC[C@@H]1C[C@@H](C(=O)N[C@@H]([C@H]2O[C@H](SC)[C@H](O)[C@@H](O)[C@H]2O)[C@H](C)Cl)N(C)C1 [Clindamycin hydrochloride]	0.556 (inactive)
CCOC(=O)C1=C(COCCN)NC(C)=C(C(=O)OC)C1c1ccccc1Cl (centres undefined) [Amlodipine]	-1.57 (inactive)
CCN(CC)C(=S)SSC(=S)N(CC)CC [Disulfiram]	-4.41 (active)
CC(C)Nc1cccnc1N1CCN(C(=O)c2cc3cc(NS(C)(=O)=O)ccc3[nH]2)CC1 [Delavirdine]	0.915 (inactive)
CN1CCC(OC(c2ccccc2)c2ccccc2)CC1 [Diphenylpyraline hydrochloride]	-0.243 (inactive)
CC1=C(C)C(=O)C(C(CCCCCC(=O)O)c2ccccc2)=C(C)C1=O (stereo not drawn) [Seratrodast]	-1.1 (inactive)
CC[C@H]1OC(=O)C[C@@H](O)[C@H](C)[C@@H](O[C@@H]2O[C@H](C)[C@@H](O[C@H]3C[C@@](C)(O)[C@@H](O)[C@H](C)O3)[C@H](N(C)C)[C@H]2O)[C@@H](CC=O)C[C@@H](C)C(=O)/C=C/C(C)=C/[C@@H]1CO[C@@H]1O[C@H](C)[C@@H](O)[C@@H](OC)[C@H]1OC [Tylosin]	0.755 (inactive)
CN[C@@H]1[C@@H](O[C@H]2O[C@H](CO)[C@@H](N)[C@H](O)[C@H]2O)OC2C[C@@H](N)[C@@H](O[C@H]3[C@H](O)[C@@H](O)[C@H](N)C[C@@H]3N)OC2[C@@H]1O (stereo partly drawn) [Apramycin]	0.974 (inactive)
CC1(C)S[C@@H]2[C@H](NC(=O)C(c3ccccc3)S(=O)(=O)O)C(=O)N2[C@H]1C(=O)O (some centres undefined) [Sulbenicillin sodium salt]	0.523 (inactive)
C=CCOc1ccc(CC(=O)O)cc1Cl [Alclofenac]	0.0679 (inactive)
Cc1nccn1CC1CCc2c(c3ccccc3n2C)C1=O (centres undefined) [Ondansetron Hydrochloride]	1.05 (inactive)
CCOc1ccccc1C(N)=O [Ethenzamide]	-0.0402 (inactive)
Cc1c(Cl)cccc1Nc1ccccc1C(=O)O [Tolfenamic acid]	-0.245 (inactive)
Cc1ccc(C(=O)c2cc(O)c(O)c([N+](=O)[O-])c2)cc1 [Tolcapone]	-0.692 (inactive)
